# According to PubChem BioAssay AID2546 (National Center for Advancing Translational Sciences (NCATS), 2010):
# Among all 310,000 compounds or so, about 11,000 (3.5%) were called active. Entries that show only a call come without a potency. Not shown: some 8% with an inconclusive outcome. The call rests on the fitted dose curve; in most records, active means well fitted inhibition curve with a large enough effect; inconclusive means small, poorly fitted or top-dose-only effect, or effect the other way; inactive means flat fitted curve, though single readings scatter. For the sample, actives were picked, then their nearest neighbours and some compounds at random.
# Experiment: VP16 counterscreen qHTS for inhibitors of ROR gamma transcriptional activity;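 further: Gal4-VP16 expression switched on by copper sulfate through the metallothionein promoter; nearly all actives have a fitted effect of over 50% in size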
# Conditions: Drosophila S2 Gal4-VP16 UAS-luciferase, luminescence, 20 h; series mostly up to 53.6 µM
# Potency means the concentration at half of the fitted maximal effect.
row,Compound,Potency
1,COc1ccc(NC(=O)CCCNC(=O)Cn2cnc3sc4c(c3c2=O)CCCC4)cc1OC,inactive
2,C/C(=N\NC(=S)NC1CCCCC1)c1ccc(C)o1,3.55 µM (active)
3,COCCN(C(=O)CCC(=O)Nc1nccs1)C(C(=O)NC(C)(C)C)c1ccc(Cl)cc1 (configuration not stated),inactive
4,CC(=O)c1sc(NC(=O)c2ccc(C)cc2)nc1C,inactive
5,CCCc1cc(=O)oc2c(C)c(OCC(=O)Nc3ccccn3)ccc12,inactive
6,Fc1ccccc1CNC(=S)Nc1ccc(Cl)cc1,7.08 µM (active)
7,CC(=O)Nc1ccc(S(=O)(=O)N2CCC(C(=O)NC3CC3)CC2)cc1,inactive
8,CCN(CC(=O)NC(=O)NCc1ccccc1)Cc1nc2ccccc2c(=O)[nH]1,2.24 µM (active)
9,CCc1cccc(CC)c1NC(=S)Nc1ccc2cn[nH]c2c1,inactive
10,O=c1cc(-c2ccc(O)cc2)oc2c(-c3cc(-c4cc(=O)c5c(O)cc(O)cc5o4)ccc3O)c(O)ccc12,inactive
11,COc1cc(SC)ccc1C(=O)NCCOc1ccccc1Cl,inactive
12,O=C(c1cnn(-c2ccc(Cl)cc2)c1)c1ccccc1O,inactive
13,CN(C)c1nc(=Nc2cccc(Cl)c2)ss1,0.891 µM (active)
14,COc1ccc(C2CC(c3ccc(C)cc3)Nc3ncnn32)cc1 (configuration not stated),inactive
15,O=C(c1ccccc1)N1N=C(c2ccccc2O)CC1c1ccc(Br)cc1 (configuration not stated),inactive
16,Cc1nc2ccccc2c(=O)n1Cc1ccc([N+](=O)[O-])cc1,inactive
17,CCOC(=O)c1c(NC(=O)C2(C)Cc3ccccc3C(=O)O2)sc2c1CCCC2 (configuration not stated),inactive
18,CCOc1ccc(S(=O)(=O)N2CCCC(C(=O)N3CCC(C(N)=O)CC3)C2)cc1Cl (configuration not stated),inactive
19,COc1ccc(C(=O)NC(C)CCc2ccccc2)c(OC)c1 (configuration not stated),inactive
20,CC1CC(C)CN(S(=O)(=O)c2cccc3nonc23)C1 (configuration not stated),inactive
21,O=C(Cc1cccc2ccccc12)NNC(=O)Nc1ccc(Cl)cc1,inactive
22,O=C(CN1CCN(C(=O)C2CCCO2)CC1)Nc1c(Cl)cccc1Cl (configuration not stated),inactive
23,Cc1ccc(C)c(N2CCN(C(=O)CCCn3c(=O)c4cccn4c4cccnc43)CC2)c1,inactive
24,O=C(OCC(=O)N1CCN(C(=O)c2ccco2)CC1)c1cccc(O)c1,inactive
25,Cc1ccn2c(=O)c(C(=O)NCCC3=CCCCC3)c(O)nc2c1,inactive
26,Cc1cc(C)cc(N(CC(=O)NC2CCCC2)C(=O)CCC(=O)Nc2cc(C)on2)c1,inactive

row,Compound,Potency
1,CN1CN(C)c2ccc([N+](=O)[O-])c3cccc1c23,inactive
2,COC(=O)Cc1ccc(Oc2ncc(C(F)(F)F)cc2Cl)cc1,inactive
3,Cc1cccc(Nc2nc(-c3ccccc3)cs2)n1,17.8 µM (active)
4,Cn1c(=O)oc2cc(S(=O)(=O)NCCC(=O)NCc3ccccc3Cl)ccc21,inactive
5,O=C(NCc1ccccn1)c1cc(-c2ccccc2Cl)on1,inactive
6,COc1ccc(CNC(=O)CN(Cc2ccccc2Cl)C(=O)c2csnn2)cc1,inactive
7,Cc1cc(-c2ccc(S(=O)(=O)N3CCN(c4cccc(C(F)(F)F)c4)CC3)s2)on1,inactive
8,Cc1cccc(S(=O)(=O)N2CN(CC3CCCO3)c3nc4ccccc4nc32)c1 (configuration not stated),inactive
9,CN(Cc1ccccn1)Cc1nc(-c2ccc(Cl)cc2)no1,inactive
10,Cc1ccc(NC(=O)CCC(=O)c2ccc(Br)cc2)cc1,inactive
11,CCc1ccc(NC(=O)CCNS(=O)(=O)c2cccs2)cc1,inactive
12,Cc1cc2occ(CC(=O)NNC(=O)c3ccccc3F)c2cc1C,inactive
13,CCOc1ccc2c(c1)C(c1ccc(C)cc1)=NNC(c1ccc(C)cc1)=N2,15.8 µM (active)
14,O=C(NCc1ccccc1)c1onc(CSc2nc3ccccc3[nH]2)c1C(=O)NCc1ccccc1,inactive
15,Cc1ccccc1N1CCN(C2CCCN(C(=O)c3cn4c(C)cccc4n3)C2)CC1 (configuration not stated),inactive
16,CCOC(=O)c1c(S(=O)(=O)NCC(=O)Nc2ccc(C)cc2)c(C)n(C)c1C,inactive
17,COc1ccc(Cc2nc3ccc(C(=O)NCC4CCOCC4)cc3o2)cc1OC,inactive
18,O=C(Nc1ccccc1)c1nnsc1S(=O)(=O)c1ccc(Cl)cc1,11.2 µM (active)
19,C/C(=N\NC(=S)Nc1ccc(C)cc1)c1cc2ccccc2o1,0.794 µM (active)
20,CCOC(=O)c1c(S(=O)(=O)Nc2ccc(CN3CCC(C)CC3)cc2)c(C)n(C)c1C,inactive
21,Fc1ccc(/C=N/Nc2nc(-c3cccnc3)nc3ccccc23)cc1,inactive
22,Cc1cc(OCc2cc(C(=O)NCc3cc(C(C)C)no3)no2)cc(C)c1Cl,inactive
23,COCCN1C(=O)C(=O)/C(=C(/O)c2ccc(S(=O)(=O)N3CCOCC3)cc2)C1c1ccc(O)c(OC)c1 (configuration not stated),inactive
24,Cc1cc(O)cc(O)c1C(=O)Cc1cnn(-c2ccccc2)c1,0.355 µM (active)
25,O=C(Nc1ccccc1)OCc1cc(-c2ccc(Cl)cc2)on1,inactive
26,COc1ccc(NC(=O)C2CCN(S(=O)(=O)c3ccc4[nH]c(=O)oc4c3)CC2)c(OC)c1,inactive

row,Compound,Potency
1,COc1ccc(CNC(=O)CN(C(=O)c2csnn2)c2cnc3ccccc3c2)cc1,inactive
2,COc1ccc(CC(=O)N[C@@H](CCSC)c2nc3ccccc3[nH]2)cc1,inactive
3,CCOc1cc2[nH]c(=S)n(Cc3ccc(C(=O)NCCOC)cc3)c(=O)c2cc1OCC,inactive
4,Fc1ccc2[nH]c3c(N4CCN(Cc5ccc6c(c5)OCO6)CC4)ncnc3c2c1,7.08 µM (active)
5,Cc1nc2ccc(C(=O)N(C)CC3CCCN(CCc4ccc(Cl)cc4)C3)cc2[nH]1 (configuration not stated),inactive
6,CC(C)(C)c1cc(C(=O)N/N=C/c2ccc([N+](=O)[O-])s2)n[nH]1,12.6 µM (active)
7,COc1cc(CNCc2ccc3c(c2)OCO3)c([N+](=O)[O-])cc1OC,inactive
8,CCOC(=O)c1cc2c(nc1NC(=S)Nc1ccccc1)CC(C)(CC)OC2 (configuration not stated),7.94 µM (active)
9,O=S(=O)(c1ccc(Br)cc1)c1nc(-c2ccccc2)oc1N1CCOCC1,inactive
10,Cc1ccc2cccc(OCCCOc3ccccc3CO)c2n1,inactive
11,Cc1ccc(NC(=O)C2CCN(S(=O)(=O)c3ccc4c(c3)NC(=O)CO4)CC2)cc1C,inactive
12,Cc1ccc2c(c1)N(CC(=O)N1CCOCC1)C(=O)CO2,inactive
13,O=C(O)COc1ccc(/C=N/O)cc1Br,inactive
14,CCCc1nc2sc3c(c2c(=O)n1NC(=O)CCCl)CCCC3,inactive
15,CC(NC(=S)Nc1ccc(S(N)(=O)=O)cc1)c1ccc2c(c1)OCO2 (configuration not stated),inactive
16,Cc1ccc(CN2CCNC(=O)C2CC(=O)NCc2csc(C(C)C)n2)cc1 (configuration not stated),inactive
17,COc1cc(/C=C(\C#N)c2nc3c(s2)CC(C)CC3)ccc1O (configuration not stated),4.47 µM (active)
18,CCOC(=O)c1c(-c2cccc(C)c2)csc1NC(=O)c1c(-c2ccccc2)noc1C,inactive
19,CCOc1ccc(N(CC(=O)NCCc2ccc(F)cc2)S(=O)(=O)c2ccccc2)cc1,inactive
20,C/C(=N\NC(N)=S)c1ccncc1,inactive
21,CCCCn1c(=S)[nH]c2ccccc2c1=O,5.01 µM (active)
22,CC1C(=O)N(Cc2ccccc2)c2ccccc2N1C(=O)c1ccccc1 (configuration not stated),inactive
23,Oc1ccccc1/C=N/n1c(-c2cccs2)n[nH]c1=S,inactive
24,COc1ccc(NC(=O)CSc2nc(SC)ns2)c(OC)c1,inactive
25,Cc1cc(/C=N/NC(=O)CC2(C)OCCO2)c(C)n1-c1ccc(Cl)c(Cl)c1,12.6 µM (active)
26,CC(=O)C1(C)N(O)C(C)(C)C(c2cccs2)=[N+]1[O-] (configuration not stated),10 µM (active)

row,Compound,Potency
1,Cc1cc2ccccc2n1CCC(=O)O,inactive
2,COc1cccc(NC(C)=[N+](C)CCNS(=O)(=O)c2ccc(Cl)cc2)c1,inactive
3,CCOC(=O)C1(Cc2ccccc2C)CCCN(C(=O)CN2C(=O)CSC2=O)C1 (configuration not stated),inactive
4,O=S(=O)(NC1CCCCC1N1CCC(O)CC1)c1ccc(Cl)cc1 (configuration not stated),inactive
5,Nc1nonc1-n1nnc(C(=O)N/N=C/c2cc(Br)ccc2O)c1CSC1=NCCS1,4.47 µM (active)
6,O=C(COC(=O)c1cccs1)NCc1cccs1,inactive
7,Clc1cccc(CN2COc3c(cc(Cl)c4cccnc34)C2)c1,1.41 µM (active)
8,COc1ccc(C2CC(c3ccc([N+](=O)[O-])cc3)=NN2C(C)=O)cc1 (configuration not stated),inactive
9,O=C(N/N=C/c1ccc(O)c2ccccc12)c1cccnc1,inactive
10,CC(=O)N1c2ccc(S(=O)(=O)NCCC(=O)N(C)C3CCCCC3)cc2CC1C (configuration not stated),inactive
11,CCn1ccnc1CN(C)C(=O)c1cc(COc2ccc(Cl)cc2OC)on1,inactive
12,COc1ccc(/C=C/c2c(-c3cccc(C)c3)oc3ccc(-c4ccc5c(c4)OCO5)cc23)cc1,inactive
13,CCN(Cc1ccncc1)C(=O)CCc1ccccc1,inactive
14,COc1ccc(CCNC(=O)CN2C(=O)CCSc3ccccc32)c(OC)c1,inactive
15,COc1ccc(OC)c(C(=O)CSc2nnc(-c3cccs3)o2)c1,15.8 µM (active)
16,O=C(CN1C(=O)C2C3CCC(C3)C2C1=O)Oc1ccc2ccccc2c1 (configuration not stated),inactive
17,C(=N\n1cnnc1)/c1cccnc1,inactive
18,COc1ccccc1/C=N\Nc1cc(C)nc(-n2nc(C)cc2C)n1,0.355 µM (active)
19,CCOc1cc(-c2noc(CCCC(=O)NC3CCCCC3)n2)ccc1OC,inactive
20,Fc1ccccc1Cn1cnc(NC(=S)NCCc2ccccc2)n1,inactive
21,Brc1ccc(-c2noc(-c3ccccc3)n2)o1,inactive
22,Cc1c(CN2CC[C@@H](N3CCN(c4ccccn4)CC3)[C@H](O)C2)[nH]c2ccc(F)cc12,inactive
23,CCN(CC(=O)NCCCN1CCOCC1)S(=O)(=O)c1cc(Cl)ccc1Cl,inactive
24,N#C/C(C(=S)Nc1ccccc1)=C1/NN=C(N2CCOCC2)N1c1ccccc1,4.47 µM (active)
